Most compounds without a hit are left out; they make up all but 7.5% or so of the library.
Rab9 promoter act = activators of Rab9 promoter. Huh7 Rab9 promoter-luciferase reporter, luminescence, 24 h. Potency, µM (titrated, usually from 9.22 µM), usual class: activators. 320,000 compounds, 2.8% hits; also: nearly all actives have a fitted effect of over 60% in size
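Stable Rab9-luc Huh7, 1500 cells/well, 2 h settle; cmpd in DMSO, 24 h, 37 °C/5% CO2; luciferase reagent 10 min RT; luminescence.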
NPC1 promoter act = activators of NPC1 promoter; Huh7 NPC1 promoter luciferase reporter, 24 h; Potency, µM (highest dose often 9.22 µM), actives largely listed as activators; 320,000 compounds, 2.4% hits; also: nearly all actives have a fitted effect of over 60% in size
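Quantitative HTS used a cell-based reporter: Huh7 cells stably bearing the NPC1 promoter upstream of luciferase were treated with compounds for 24 h, and promoter activation was read as luminescence.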
FLuc modulator = firefly luciferase modulation, counter-screen for miR-21 project; P08659; purified FLuc, Km substrates, luminescence inhibition; Potency, µM (doses to about 57.5 µM), usual class: inhibitors; 360,000 compounds, 6.9% hits; also: nearly all actives have a fitted effect of over 55% in size
Target sequence (P08659 whole entry, looked up): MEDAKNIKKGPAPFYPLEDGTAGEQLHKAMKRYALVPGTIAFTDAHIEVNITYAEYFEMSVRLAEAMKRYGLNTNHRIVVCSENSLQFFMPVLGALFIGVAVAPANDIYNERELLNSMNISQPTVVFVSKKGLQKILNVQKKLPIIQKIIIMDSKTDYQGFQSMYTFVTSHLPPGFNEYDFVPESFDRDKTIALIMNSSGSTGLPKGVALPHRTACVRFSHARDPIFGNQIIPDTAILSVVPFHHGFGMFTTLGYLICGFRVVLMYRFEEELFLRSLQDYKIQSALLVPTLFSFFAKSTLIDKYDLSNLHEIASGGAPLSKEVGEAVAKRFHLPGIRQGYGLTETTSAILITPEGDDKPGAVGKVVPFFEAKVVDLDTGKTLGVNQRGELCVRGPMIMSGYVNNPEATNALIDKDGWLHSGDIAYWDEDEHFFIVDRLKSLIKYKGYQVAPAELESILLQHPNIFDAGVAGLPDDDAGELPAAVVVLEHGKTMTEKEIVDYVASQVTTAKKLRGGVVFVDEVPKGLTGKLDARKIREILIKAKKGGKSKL
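Purified P. pyralis luciferase, 10 nM final, with Km-level 10 uM D-luciferin and 10 uM ATP in 50 mM Tris acetate pH 7.5, 10 mM Mg acetate, 0.01% Tween-20, 0.05% BSA; 6-point qHTS titration about 60 µM downward; luminescence read.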
SMN2 splice up = increases expression of the SMN2 splice variant | HEK293 SMN2-luciferase splicing reporter, luminescence, 30-36 h | Potency, µM (highest dose often 46.1 µM), actives largely listed as activators | 210,000 compounds, 2.8% hits; also: nearly all actives have a fitted effect of over 55% in size
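qHTS luciferase splicing reporter: luminescence rises when SMN2 exon 7 is included in transfected HEK293 cells. Compound exposure lasted 30-36 h at 37C, with 4.5 mM final sodium butyrate as control, followed by a ONE-Glo read.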
ELG1 genotox = genotoxicity induction in ELG1-luciferase HEK293T cells; HEK293T ELG1-luciferase reporter, luminescence, 16 h; Potency, µM (titrated, usually from 46 µM), hits mostly activators; 330,000 compounds, 1.3% hits; also: nearly all actives have a fitted effect of over 60% in size
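Step 1: seed 2,000 HEK293T ELG1-luciferase cells per well. Step 2: add compound or DMSO, incubate 16 hr at 37 °C. Step 3: ONE-Glo, 30 min at room temperature, read luminescence.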
Luc counter = Kinase-Glo luciferase inhibition (counter-screen) | Kinase-Glo luciferase, ATP luminescence, 8 min | Potency, µM (titrated, usually from 38.3 µM), hits mostly inhibitors | 200,000 compounds, 0.28% hits | AID 1379; also: nearly all actives have a fitted effect of over 60% in size
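Luminescence was the read-out, taken after 8-minute incubation at ambient temperature. Luciferase turned over luciferin with 10 uM ATP in imidazole pH 7.2 buffer containing KCl, MgCl2, Tween 20 and BSA.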
A number is an active result; – = inactive; ? = inconclusive; · = not tested or not shown; [ ] = dose if it differs, or a comment. Calls follow the shape of the dose curve; as a rule, active = well fitted curve in the direction sought with a large enough effect; inconclusive = small, poorly fitted or top-dose-only effect, or another doubt; inactive = no such curve, though single readings can be large; an effect the other way counts as inactive or inconclusive.

SMILES	Rab9 promoter act	NPC1 promoter act	FLuc modulator	SMN2 splice up	ELG1 genotox	Luc counter
CC1=NN(c2nc(-c3ccc(Cl)cc3)cs2)C(=O)C1	–	–	15.1µM	–	–	–
CC(C)[C@@H](CC(=O)N[C@@H]1CCNC[C@H]1C(=O)N[C@H](CC(=O)N[C@@H](CCC(=O)O)CC(=O)O)Cc1c[nH]c2ccccc12)NC(=O)C[C@H](Cc1c[nH]c2ccccc12)NC(=O)[C@@H]1CCCC[C@H]1N	·	·	·	–	·	–
COc1cccc(/C=N/NC(=O)c2cccc(N3CCCC3=O)c2)c1	?	?	9.53µM	·	4.11µM	·
CNc1nc(-c2c[nH]c3ccccc23)cs1	–	–	?	–	–	–
CC(C(=O)Nc1ccc(C(=O)O)cc1)N1C(=O)c2ccccc2C1=O (configuration not stated)	–	–	–	–	–	–
CC(C)(C)C(=O)Nc1ccc(-c2nc3ccccc3c(=O)o2)cc1	–	–	0.11µM	·	–	–
CCCC(=O)Nc1ccc(C(=O)COC(=O)C2=COCCO2)cc1	–	–	?	·	–	·
CCOC(=O)c1cn(CC)c2c(ccc3ccccc32)c1=O	–	–	24µM	·	–	·
O=C(COc1ccc2c(c1)OCO2)NCc1cccs1	·	·	·	·	–	·
CCOC(=O)Nc1sc2c(c1C#N)CCCC2	4µM	?	15µM	–	15µM	–
Cc1csc(NC(=O)Nc2cccc(Cl)c2)n1	?	?	5.36µM	11.2µM	?	–
Cc1ccc(-c2cc(C(=O)NCc3cccnc3)no2)cc1	?	?	11µM	–	13µM	–
O=C(Nc1ccn(Cc2ccccc2F)n1)c1ccc(COc2cccc(Br)c2)cc1	1.8µM	1.6µM	6.7µM	?	?	–
CC(/C=N/NC(=O)c1cccs1)=C\c1ccco1	1.4µM	3.2µM	6µM	11µM	9.2µM	–
Cc1c(C(=O)N2CCCC2)oc2c1-c1nn(CC(=O)NC(C)c3ccccc3)cc1CC2 (configuration not stated)	·	·	–	·	·	·
COc1ccc(NC(=O)CSc2nncs2)cc1S(=O)(=O)N1CCCCC1	·	·	·	·	–	·
CC(=O)Nc1ccc(NC(=O)CCS(=O)(=O)c2ccc3c(c2)CC(=O)N3C)cc1	·	·	–	·	·	·
Cc1ccccc1/C=c1\s/c(=C\C(=O)C(C)(C)C)[nH]c1=O	–	–	17µM	–	–	–
Cc1ccc2nc(SCC(=O)c3ccc4c(c3)OCO4)[nH]c2c1	–	–	?	–	–	–
COC(=O)c1ccccc1OCC(=O)NC1CCCCC1	–	–	?	–	20.6µM	–
O=C(N/N=C/c1cccc(Br)c1)c1ccc(Cn2cc(Br)cn2)o1	–	–	13µM	–	–	–
CC(C)(C)c1ccc(C(=O)Nc2ccc(C(=O)NCc3cccnc3)cc2)cc1	–	–	12µM	·	–	·
CC1(C)CC(=O)C(C(C2=C(O)CC(C)(C)CC2=O)c2ccc(O)c([N+](=O)[O-])c2)=C(O)C1	–	–	24µM	–	–	–
Cc1ccc(C(=O)/C=C/Nc2ccc([N+](=O)[O-])cc2Br)cc1	0.45µM	0.45µM	0.34µM	?	?	–
COc1ccc(-c2cc(C(=O)Oc3ccc(Cl)cc3)c3ccccc3n2)cc1	·	·	–	–	·	·
SMILES	Rab9 promoter act	NPC1 promoter act	FLuc modulator	SMN2 splice up	ELG1 genotox	Luc counter
c1ccc(Nc2ncnc3ccc(-c4ccc5c(c4)OCO5)cc23)cc1	·	·	·	–	·	–
Cc1cc(C)cc(-n2ccn(Cc3ccccc3C)c(=O)c2=O)c1	·	·	–	·	·	·
N#Cc1ccc(-c2cccnc2)nc1SCC(=O)c1ccccc1	3.2µM	?	?	·	–	·
Cc1cccc(NC(=O)Cn2c(=O)n(CCCCCC(=O)NCc3ccccc3)c(=O)c3sccc32)c1	·	·	–	–	·	·
CCN(CC)c1ncnc2c1[nH]c1ccccc12	–	–	–	–	–	–
COc1ccc(C(=O)N/N=C/c2cccnc2)cc1	–	?	15µM	·	?	·
CC(C)C(=O)Nc1ccc2nn(-c3ccccc3)nc2c1	0.14µM	0.22µM	0.67µM	7.9µM	1.2µM	–
CCOC(=O)Cc1csc2nc(-c3ccccc3)nn12	–	–	–	·	–	·
Cc1ccc(Cn2cc(S(=O)(=O)c3cccc(C)c3)c(=O)c3cc(F)c(N4CCOCC4)cc32)cc1	·	·	–	·	·	·
CC1=NN(c2ccc(Cl)c(C(=O)O)c2)C(=O)/C1=C\c1ccc(-c2ccc(C(=O)O)cc2)o1	–	–	26.9µM	–	–	–
COc1cc(/C=N/NC(=O)C(N)=O)ccc1OC(=O)c1cccs1	–	–	–	–	–	–
CC1=NN(c2ccccc2)C(=O)/C1=C\c1cc(C)n(-c2cccnc2)c1C	–	–	2.7µM	·	–	·
COc1ccc(S(=O)(=O)NCC(c2ccco2)S(=O)(=O)c2ccc(C)cc2)cc1C (configuration not stated)	·	·	–	·	·	·
Cc1cccc(N2CCN(C(=O)Nc3ccc(F)cc3)CC2C)c1 (configuration not stated)	·	·	–	–	·	·
Cc1c(/C=N/Nc2nc3ccccc3[nH]2)c2ccccc2n1C	?	?	11µM	·	?	·
O=S(=O)(Nc1cccc(-c2ccc(N3CCCC3)nn2)c1)c1ccc(F)cc1F	·	·	15µM	·	·	·
CCOC(=O)c1ccc(NC(=O)Nc2ccc3c(c2)OCCO3)cc1	–	–	19µM	–	–	–
COc1cccc(CN2CCSCC2)c1	–	–	–	–	–	–
Cc1nn(C(C)C(=O)N2CCN(c3ccc(Cl)cc3)CC2)c(=O)c2cc3occc3n12 (configuration not stated)	·	·	–	–	·	·
Cc1occc1C(=O)Nc1nnc(-c2cccs2)s1	3.2µM	?	?	3.5µM	?	–
O=C(Nc1ccc(Br)cc1F)c1cc2nc(-c3ccco3)cc(C(F)(F)Cl)n2n1	·	·	–	–	·	·
O=C(Nc1ccc(N2CCCC2)c(Cl)c1)c1ccco1	0.5µM	1.4µM	4.8µM	6.3µM	?	–
O=C(O)c1ccc(N=NN2CCCCCC2)cc1	0.316µM	?	10.7µM	4.47µM	–	–
COC(=O)c1ccc(C(NC(=O)OCc2ccccc2)/C(C)=C/[C@@H](C)C(=O)N2CCN(C)CC2)cc1 (some centres not stated)	·	·	·	–	·	–
O=C(c1ccc2c(c1)OCO2)N1CCN(c2ccccc2)CC1	–	–	–	–	–	–
SMILES	Rab9 promoter act	NPC1 promoter act	FLuc modulator	SMN2 splice up	ELG1 genotox	Luc counter
COC(=O)c1sc(N/N=C/c2ccc(C(C)C)cc2)nc1C	?	–	19µM	·	–	·
CC(C)(C)C(=O)Nc1nnc2n1CCS2	·	·	–	·	·	·
CNC(=O)c1ccsc1NC(=O)c1ccc2c(c1)CCCC2	–	–	0.953µM	11.2µM	–	–
COC(=O)c1ccc(C(NC(=O)OCc2ccccc2)/C(=C/[C@@H](C)C(=O)NC2CCCCC2)c2cccnc2)cc1 (some centres not stated)	·	·	·	–	·	–
Brc1ccc2nc(-c3cccs3)c(NCC3CCCO3)n2c1 (configuration not stated)	–	?	12µM	·	–	–
O=C(Nc1ccc2[nH]ncc2c1)c1ccc(F)cc1	2.2µM	2.8µM	8.5µM	·	?	·
O=C(N=Nc1c(O)n(Cc2ccccc2)c2ccccc12)c1cc2ccccc2cc1O	?	?	1.07µM	10µM	?	–
CCCCCCOc1ccc(-c2nc3ccc(Br)cc3c(=O)o2)cc1	·	·	–	–	·	·

Screens (PubChem BioAssay)
